KB-3-1 cytotox: qHTS assay for MDR1-selective chemotherapeutics: Primary screen using the parental adenocarcinoma cell KB-3-1; Potency, µM (doses to about 46.1 µM), usual class: cytotoxic; KB-3-1 viability, CellTiter-Glo ATP luminescence, 72 h; 400,000 compounds, 1.4% hits; also: potency is read from the fitted curve at half-maximal effect; % is scaled to controls: 0 for no effect and ±100 for the full control effect; nearly all actives have a fitted effect of over 60% in size
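Cells are dispensed, compounds pinned in, plates held at 37 °C for 72 h, then CellTiter-Glo is added and luminescence read after 10 minutes. Cell line: parental KB-3-1 in phenol-red-free DMEM, 10% FBS.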
SW480 rereplic: A quantitative high throughput screen for small molecules that induce DNA re-replication in SW480 colon adenocarcinoma cells | SW480 DNA re-replication, Hoechst DNA content imaging, 48 h | Potency, µM (series often up to 46.1 µM), inactives show at the highest dose re-replication activation, actives largely listed as activators | 340,000 compounds, 1.8% hits; also: potency is read from the fitted curve at half-maximal effect; % of control where 0% means no effect; nearly all actives have a fitted effect of over 55% in size
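First, 250 cells per well were seeded. Next, compound or vehicle (23 nL) was pinned in, plates sat 48 hr at 37 C. Finally Hoechst was added for 40 min before fluorescence scanning.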
KB-V1 MDR tox: qHTS assay for MDR1-selective chemotherapeutics: Primary screen using the drug-selected MDR subline cells KB-V1; KB-V1 MDR cells viability, CellTiter-Glo, 72 h; Potency, µM (series often up to 46.1 µM), most hits filed as cytotoxic; AID 1347076, 2019; 400,000 compounds, 3.4% hits; also: potency is read from the fitted curve at half-maximal effect; % is scaled to controls: 0 for no effect and ±100 for the full control effect; nearly all actives have a fitted effect of over 60% in size
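Luminescent ATP read-out (CellTiter-Glo, 10 min) measures survival of drug-selected KB-V1 MDR cells after 72 h, 37 degrees C compound exposure. Medium: phenol-red-free DMEM, 10% FBS. Values from fitted concentration-response curves.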
MCF10A rerep: A quantitative high throughput screen for small molecules that induce DNA re-replication in MCF 10a normal breast cells; AID 624296, 2012; Potency, µM (series often up to 46.1 µM), inactives show top-dose activity, positive = re-replication, hits mostly activators; MCF 10A DNA re-replication, Hoechst nuclear intensity, 48 h; 350,000 compounds, 2.9% hits; also: potency is read from the fitted curve at half-maximal effect; % of control where 0% means no effect; nearly all actives have a fitted effect of over 50% in size
IL1B secr inh: qHTS for Inhibitors of Inflammasome Signaling: IL-1-beta AlphaLISA Primary Screen | activity change, % at 57.5 µM | THP-1 LPS/ATP IL-1B secretion, AlphaLISA, 16 h; active compounds read low | 360,000 compounds, 4.7% hits; in the data active = activity change below about -50%; inconclusive = mostly about -30% to -49%; also: % is scaled to controls: 0 for no effect and ±100 for the full control effect
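THP-1 cells pretreated 1 hr with compounds (up to 57.5 uM final), then stimulated with LPS (250 ng/mL final) plus ATP (1.25 mM final); secreted IL-1B measured by AlphaLISA after 16 hr, decreased signal indicating inhibition.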
* = called active by the depositor; i = inactive; ? = inconclusive; · = no result shown. Shown are actives, neighbours in structure and some others; about 9.9% of the full set was active somewhere. Unless noted, calls follow the shape of the dose curve; as a rule, active = well fitted curve in the direction sought with a large enough effect; inconclusive = small, poorly fitted or top-dose-only effect, or another doubt; inactive = no such curve, though single readings can be large; an effect the other way counts as inactive or inconclusive.

SMILES | KB-3-1 cytotox | SW480 rereplic | KB-V1 MDR tox | MCF10A rerep | IL1B secr inh
CCCNC(=O)c1cc(-c2ccco2)on1 | i | 13% | ? | -2% | -57*
COc1ccccc1NC(=O)c1sc2nc(C)cc(C)c2c1N | i | -1% | i | 21% | 9
CC(=O)N1c2ccc(S(=O)(=O)N3CCCC(C(=O)N4CCC(C)CC4)C3)cc2CC1C (stereo not given) | i | -7% | 21µM* | -1% | 10
CCCCN1C(C)=CC(=C2C(=O)c3ccccc3C2=O)C=C1C | i | 0% | ? | ? | 0
Cn1cnc2c(NCc3ccco3)ncnc21 | i | -44% | i | 36% | -6
COc1ccc(C(=O)O/N=C(\N)c2ccccc2)c(OC)c1 | i | ? | i | 2% | -2
CC(=O)c1cc(C#N)c(N2CCOCC2)nc1C | i | -8% | i | -8% | -8
Cc1cccc(C(=O)N/N=C/c2cc(Br)c(Br)o2)c1 | i | -695% | ? | ? | -55*
COc1ccc(C)cc1NC(=O)C(NCC1CCCO1)c1ccccc1 (stereo not given) | i | 28% | 16µM* | ? | -9
CCN(c1ccccc1)S(=O)(=O)c1ccc(Cl)c(NC(=O)Nc2ccc(Cl)cc2C#N)c1 | ? | ? | ? | ? | -53*
CCOc1ccc(NC(=O)CN2CCN(CC(=O)Nc3ccccc3OC)CC2)cc1 | i | -3% | i | -10% | 5
Cc1cc(Br)ccc1NCc1ccccn1 | i | 18µM* | ? | 18µM* | -14
Cc1cc(C)c2cc(CN(CCN3CCCC3)C(=O)Nc3ccc(F)cc3)c(=O)[nH]c2c1 | ? | 15% | i | 24% | -80*
COc1ccc(F)c(CN2CCC(CO)(Cc3cccc(C(F)(F)F)c3)CC2)c1 | i | 4% | i | ? | ?
CCOc1ccc2[nH]c(=O)c(CN(Cc3ccccc3OC)C(=O)c3ccccc3)cc2c1 | 5.2µM* | ? | 4.6µM* | 21µM* | -10
CCCC(=O)Nc1nn(C)c2nc3ccc(C)cc3cc12 | i | ? | i | 20% | 18
COc1ccc(CN(Cc2nc3ccccc3c(=O)[nH]2)C(=O)NC2CCCCC2)cc1 | i | 8% | i | 0% | -58*
CCn1cc(/C=C(\NC(=O)c2ccc(OC)c(OC)c2)C(=O)NCCCN2CCOCC2)c2ccccc21 | i | -9% | i | -8% | -7
CCOC(=O)c1ccc(-n2ccnc2)c(NC(=O)c2ccc(C(C)(C)C)cc2)c1 | i | 13µM* | i | ? | 0
COc1ccccc1OCc1nc(C#N)c(N2CCCC2)o1 | i | 6% | i | -10% | 0
COc1ccc(NC(=O)COC(=O)CNS(=O)(=O)/C=C/c2ccccc2)cc1OC | i | 1% | i | -7% | 15
Cc1cccc(CCN(CC(=O)NC2CCCCC2)C(=O)c2csnn2)c1 | i | 5% | i | -3% | 1
C=CCNC(=O)CSc1nc2cc(C(=O)OCC)ccc2n1CC | i | 2% | i | 2% | 0
O=C(O)c1ccc(CSc2nc3ccc(N4C(=O)C5C6C=CC(C6)C5C4=O)cc3s2)cc1 (stereo not given) | i | 1% | i | ? | 9
CCOC(=O)C1=C(N)Oc2cc(O)ccc2C1c1cccc([N+](=O)[O-])c1 (stereo not given) | ? | ? | ? | 8.2µM* | -97*
SMILES | KB-3-1 cytotox | SW480 rereplic | KB-V1 MDR tox | MCF10A rerep | IL1B secr inh
Cc1ccc(S(=O)(=O)Nc2ccc3nc(C)sc3c2)cc1 | i | -2% | ? | -3% | -8
O=C(COc1ccc(F)cc1Br)Nc1ccccc1N1CCCC1 | i | · | i | · | 48
O=C(NC1CCCCC1)c1ccccc1NC(=O)C1CC1 | i | 0% | 16µM* | 20% | 7
CCC(=O)N1CCc2cc(S(=O)(=O)NCCC(=O)Nc3cccc(SC)c3)ccc21 | i | · | i | · | ·
CCCN1CCc2c(sc(NC(=O)C3CCN(S(=O)(=O)c4cccs4)CC3)c2C(N)=O)C1 | i | -392% | i | 2% | -62*
CCCC(=O)NC(c1ccc(Cl)cc1)c1ccc2cccnc2c1O (stereo not given) | ? | 2.9µM* | ? | ? | 108
ClC(Cl)c1nnc(-c2ccccc2)c(-c2c[nH]c3ccccc23)n1 | i | 1% | ? | 26µM* | 0
O=C(/C=C/c1ccc2ccccc2n1)N1CCN(S(=O)(=O)c2ccccc2F)CC1 | ? | 11% | i | ? | -76*
COc1cc(/C=N\NC(=O)c2cccc(Cl)c2)ccc1Oc1ccc([N+](=O)[O-])cn1 | i | 21µM* | ? | ? | ·
CN(C)/C=N/c1[nH]ncc1C#N | i | 0% | i | 9% | -6
CCOC(=O)C(C)Sc1cc(CS(=O)(=O)c2ccccc2)nc(-c2ccccc2)n1 (stereo not given) | i | 1% | 21µM* | 10% | 22
CCOC(=O)c1c2c(n(Cc3ccccc3)c1C)C(=O)C(=O)c1ccccc1-2 | 2.9µM* | 4.1µM* | 3.3µM* | 3.3µM* | -100*
CCCc1ccc(-c2cc(C(=O)NN3CCOCC3)c3ccccc3n2)cc1 | i | 12% | 5.2µM* | 26% | -56*
COc1cc(Cl)c(C)cc1NC(=O)c1cn(C2CCCC2)c(=O)c2c1c1ccccc1n2C | i | · | i | · | ·
COc1ccc(NC(=O)c2sccc2SCc2cccc(C(F)(F)F)c2)cc1 | i | 6% | 16µM* | -1% | -20
Cc1cccc(CN2CCC(Oc3ccc(C(=O)N4CCCC4)cc3)CC2)n1 | · | 3% | · | -1% | 2
Cc1nc(N/N=C/c2cccc([N+](=O)[O-])c2)cc(N2CCCCC2)n1 | i | · | i | · | 26
Cn1cnc([N+](=O)[O-])c1S(=O)(=O)c1cccc(Cl)c1 | ? | 5.8µM* | ? | 3.7µM* | ?
CCC1=Nc2cc(C(=O)NCCCOC)ccc2Sc2ccccc21 | 0.82µM* | 1.3µM* | 0.23µM* | ? | 56
COc1ccc(-c2nc(CN3CCC(C(=O)NCCCOC(C)C)CC3)c(C)o2)cc1OC | i | · | i | · | ·
